The source made the active and inactive calls. Unless noted, no rule for the calls is given here.
Experiments:
[1] = anti-His antibody binders, primary screen, artefact control for SMM control protein annotation, biochemical, small-molecule microarray, 635 nm fluorescence (AID 1128); conditions: anti-His Alexa647 antibody binding, higher = more signal;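 also: score merges feature fluorescence with signal-to-noise for each printed compound spot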
[2] = test system: Human papillomavirus type 1a E7 protein (residues 1-88); assay: HPV1a E7 small-molecule binders, primary screen, biochemical, small-molecule microarray, residues 1-88, 635 nm (AID 1129); conditions: small-molecule microarray binding, fluorescence 635 nm; higher = more signal
[3] = target: Focal adhesion kinase 1 (Homo sapiens) (UniProt Q05397); assay: small-molecule microarray binders of FAK, primary screen, biochemical, 635/667 nm fluorescence, BSA, DTT (AID 1130); conditions: PTK2 binding, 635 nm fluorescence, higher = more signal;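 also: composite of spot emission at 667 nm and signal to noise over triplicate slides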
[4] = test system: Fibrinogen (Alexa647-labelled); assay: fibrinogen binders on compound microarrays, profiling panel, artefact control for SMM control-protein annotation, biochemical, small-molecule microarray, 635/667 nm fluorescence (AID 1131); conditions: fibrinogen-A647 binding fluorescence, higher = more signal;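 also: z-score merges 667 nm fluorescence with per-spot signal-to-noise over triplicate slides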
[5] = target: Follistatin (Homo sapiens) (UniProt P19883); assay: follistatin binders on small-molecule microarrays, primary screen, biochemical, small-molecule microarray, 635/667 nm fluorescence (AID 1132); conditions: FST binding, 635 nm fluorescence, higher = more signal
[6] = target: Fibroblast growth factor 2 (Homo sapiens) (UniProt P09038); assay: FGF2 binders on small-molecule microarrays, primary screen, biochemical, small-molecule microarray, 635/667 nm fluorescence (AID 1133); conditions: small-molecule microarray binding, FGF2, fluorescence 635/667; higher = more signal
[7] = mitochondrial membrane potential change in A549 cells, profiling panel, cell-based, JC-1 fluorescence, basal, 24 h, 100 nL (AID 1138); conditions: higher = more signal;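 also: A549 lung adenocarcinoma cells under basal conditions with no added stimulus; test concentration not given here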
Lefty1 = Lefty1 binders on small-molecule microarrays, primary screen, biochemical, small-molecule microarray, 635/667 nm fluorescence (AID 1139); conditions: small-molecule microarray binding, fluorescence 635/667; higher = more signal
[8] = test system: wheat germ agglutinin (Triticum aestivum), Alexa647-labelled; assay: wheat germ agglutinin binders on compound microarrays, profiling panel, artefact control for SMM control-protein annotation, biochemical, small-molecule microarray, 635/667 nm fluorescence (AID 1140); conditions: WGA-A647 binding, 635 nm fluorescence, higher = more signal;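 also: score merges 667 nm feature emission with signal to noise over triplicate slides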
[9] = target: Luciferin 4-monooxygenase (Photinus pyralis) (UniProt P08659); assay: firefly luciferase enzyme inhibitors, primary screen, biochemical, luminescence, purified enzyme, 2006 set (AID 1141); conditions: SteadyGlo luminescence, 30 min, higher = more signal, called active from +8 up or from −8 down;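 also: cell-free assay with purified firefly luciferase at 100 ng per well in PBS; test concentration not given here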
[10] = test system: Wnt5a (protein binding on small-molecule microarray); assay: Wnt5a binders on small-molecule microarray, primary screen, biophysical, 635/667 nm fluorescence (AID 1142); conditions: 635 nm fluorescence, higher = more signal;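 also: fluorescence read at 667 nm with signal to noise per printed feature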
[11] = cell viability in Huh7 cells, primary screen, cytotoxicity control for HCV replication inhibitor project, CellTiter-Glo luminescence, basal, 48 h (AID 1143); conditions: Huh7 HCV replicon, higher = more signal, called active from +8 up or from −8 down;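 also: Huh7 hepatoma cells carrying a hepatitis C replication reporter with no stimulus; test concentration not given here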
[12] = P. aeruginosa biofilm formation inhibitors, primary screen, PAO1 strain, BacTiter-Glo luminescence, LB-PBS (AID 1144); conditions: 12 h, higher = more signal
[13] = CREB reporter modulators without forskolin, primary screen, cell-based, PC12, CRE-LacZ reporter, unstimulated (AID 1145); conditions: no forskolin, luminescence, 4.5 h, higher = more signal, called active from +8 up or from −8 down
[14] = CREB reporter modulators under forskolin, primary screen, cell-based, PC12, CRE-LacZ reporter, forskolin-stimulated (AID 1146); conditions: luminescence, 4.5 h, higher = more signal, called active from +8 up or from −8 down;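 also: PC12 cells with 6xCRE LacZ reporter stimulated by forskolin 10 µM; beta-galactosidase reporter signal reflecting CREB driven transcription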
[15] = target: Streptavidin (Streptomyces avidinii) (UniProt P22629); assay: streptavidin binders on small-molecule microarray, primary screen, artefact control for SMM compound annotation, biophysical, 635/667 nm fluorescence (AID 1147); conditions: streptavidin binding, higher = more signal;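 also: signal reflects streptavidin binding to arrayed compounds as a control protein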
[16] = small-molecule binders of probe aInhba, primary screen, biochemical, small-molecule microarray, 635/667 nm fluorescence (AID 1148); conditions: higher = more signal;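 also: score merges 667nm spot fluorescence with signal-to-noise for antibody binding to printed compounds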
Torsin-1A (Homo sapiens) [17] = target: Torsin-1A (Homo sapiens) (UniProt O14656); assay: torsin A binders from cell lysate, primary screen, small-molecule microarray, wild-type, 635/667 nm (AID 1149); conditions: COS7 hTOR1A-WT lysate, 635 nm fluorescence, higher = more signal
Torsin-1A (Homo sapiens) [18] = target: Torsin-1A (Homo sapiens) (UniProt O14656); assay: small-molecule binders of mutant TOR1A in lysate, primary screen, cell lysate, small-molecule microarray, COS7 lysate, 635/667 nm fluorescence (AID 1150); conditions: COS7 hTOR1A mutant lysate, 635 nm fluorescence, higher = more signal;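 also: score pools 667 nm emission and signal to noise measuring lysate protein binding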
[19] = test system: Sonic hedgehog protein (Shh); assay: small-molecule binders of Shh protein, primary screen, biochemical, small-molecule microarray, 635/667 nm fluorescence (AID 1151); conditions: small-molecule microarray binding, 635 nm fluorescence; higher = more signal;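 also: Shh protein binding to compounds spotted on small-molecule microarray slides; score combines spot fluorescence intensity with signal-to-noise across triplicate slides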

Chain of Fibroblast growth factor 2 (Homo sapiens) (P09038 whole entry, looked up): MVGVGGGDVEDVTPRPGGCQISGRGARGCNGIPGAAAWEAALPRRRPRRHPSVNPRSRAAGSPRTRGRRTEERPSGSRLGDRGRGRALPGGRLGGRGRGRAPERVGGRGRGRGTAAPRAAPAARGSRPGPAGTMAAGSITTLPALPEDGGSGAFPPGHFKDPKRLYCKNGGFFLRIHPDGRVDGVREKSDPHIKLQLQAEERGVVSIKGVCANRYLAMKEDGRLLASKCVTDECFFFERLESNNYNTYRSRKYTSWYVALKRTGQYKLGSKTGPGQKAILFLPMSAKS
Chain of Luciferin 4-monooxygenase (Photinus pyralis) (P08659 whole entry, looked up): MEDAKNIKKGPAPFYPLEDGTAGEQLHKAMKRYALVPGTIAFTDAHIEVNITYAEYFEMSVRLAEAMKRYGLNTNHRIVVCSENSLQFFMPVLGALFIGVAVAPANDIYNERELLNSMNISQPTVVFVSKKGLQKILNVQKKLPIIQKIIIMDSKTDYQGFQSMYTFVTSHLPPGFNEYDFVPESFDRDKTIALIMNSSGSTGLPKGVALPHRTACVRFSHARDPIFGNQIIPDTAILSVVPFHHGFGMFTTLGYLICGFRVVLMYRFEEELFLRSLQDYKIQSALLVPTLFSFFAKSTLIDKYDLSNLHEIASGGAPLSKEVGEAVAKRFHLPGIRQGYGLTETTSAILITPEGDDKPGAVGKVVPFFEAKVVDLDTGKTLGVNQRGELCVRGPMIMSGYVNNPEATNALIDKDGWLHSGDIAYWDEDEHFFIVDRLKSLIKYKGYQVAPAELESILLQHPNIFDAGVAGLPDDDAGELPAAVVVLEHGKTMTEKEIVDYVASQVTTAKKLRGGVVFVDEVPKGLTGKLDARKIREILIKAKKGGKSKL
Chain of Torsin-1A (Homo sapiens) (O14656 whole entry, looked up): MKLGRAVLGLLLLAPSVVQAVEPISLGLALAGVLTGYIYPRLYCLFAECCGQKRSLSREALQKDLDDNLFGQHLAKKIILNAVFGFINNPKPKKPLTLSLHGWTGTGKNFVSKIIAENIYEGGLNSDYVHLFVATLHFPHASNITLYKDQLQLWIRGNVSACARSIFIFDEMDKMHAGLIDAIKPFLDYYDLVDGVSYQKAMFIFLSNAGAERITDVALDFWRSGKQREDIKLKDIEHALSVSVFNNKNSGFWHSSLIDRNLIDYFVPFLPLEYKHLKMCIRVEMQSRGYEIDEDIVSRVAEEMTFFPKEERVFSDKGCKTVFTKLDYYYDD
Chain of Focal adhesion kinase 1 (Homo sapiens) (Q05397 whole entry, looked up): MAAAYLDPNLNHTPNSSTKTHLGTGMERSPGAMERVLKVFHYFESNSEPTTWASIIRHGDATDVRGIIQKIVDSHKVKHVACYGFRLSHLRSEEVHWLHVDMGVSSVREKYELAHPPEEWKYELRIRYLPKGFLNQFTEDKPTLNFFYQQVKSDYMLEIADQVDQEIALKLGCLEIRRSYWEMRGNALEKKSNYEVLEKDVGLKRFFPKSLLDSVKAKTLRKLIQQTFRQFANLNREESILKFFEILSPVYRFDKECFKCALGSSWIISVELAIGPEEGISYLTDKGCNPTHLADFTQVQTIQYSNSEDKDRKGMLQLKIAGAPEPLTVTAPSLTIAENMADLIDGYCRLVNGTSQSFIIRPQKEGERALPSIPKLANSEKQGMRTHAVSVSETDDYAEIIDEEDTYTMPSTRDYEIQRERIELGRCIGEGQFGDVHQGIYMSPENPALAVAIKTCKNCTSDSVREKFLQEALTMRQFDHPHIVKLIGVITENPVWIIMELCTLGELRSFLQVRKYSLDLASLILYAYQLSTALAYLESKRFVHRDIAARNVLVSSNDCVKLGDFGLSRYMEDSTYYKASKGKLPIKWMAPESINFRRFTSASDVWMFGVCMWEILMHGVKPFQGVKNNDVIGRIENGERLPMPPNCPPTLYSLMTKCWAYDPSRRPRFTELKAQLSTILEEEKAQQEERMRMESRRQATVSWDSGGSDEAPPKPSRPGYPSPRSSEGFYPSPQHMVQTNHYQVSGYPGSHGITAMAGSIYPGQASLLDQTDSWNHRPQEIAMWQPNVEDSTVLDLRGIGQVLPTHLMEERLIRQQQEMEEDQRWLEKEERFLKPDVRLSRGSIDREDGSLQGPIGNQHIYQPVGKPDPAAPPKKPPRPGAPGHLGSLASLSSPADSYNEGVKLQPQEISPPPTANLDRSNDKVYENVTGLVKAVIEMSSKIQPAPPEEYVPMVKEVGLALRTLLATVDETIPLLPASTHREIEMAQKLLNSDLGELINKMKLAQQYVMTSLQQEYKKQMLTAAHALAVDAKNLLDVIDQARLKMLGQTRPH
Chain of Follistatin (Homo sapiens) (P19883 whole entry, looked up): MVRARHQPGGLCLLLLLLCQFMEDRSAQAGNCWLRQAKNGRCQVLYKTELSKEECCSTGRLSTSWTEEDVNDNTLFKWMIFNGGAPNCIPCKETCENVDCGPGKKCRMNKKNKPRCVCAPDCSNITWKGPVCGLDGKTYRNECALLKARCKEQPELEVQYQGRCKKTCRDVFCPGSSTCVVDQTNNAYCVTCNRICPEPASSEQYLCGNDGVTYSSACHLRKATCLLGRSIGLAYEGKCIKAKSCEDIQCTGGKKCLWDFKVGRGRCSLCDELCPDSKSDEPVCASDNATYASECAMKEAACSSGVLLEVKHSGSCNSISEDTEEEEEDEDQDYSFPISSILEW
Chain of Streptavidin (Streptomyces avidinii) (P22629 whole entry, looked up): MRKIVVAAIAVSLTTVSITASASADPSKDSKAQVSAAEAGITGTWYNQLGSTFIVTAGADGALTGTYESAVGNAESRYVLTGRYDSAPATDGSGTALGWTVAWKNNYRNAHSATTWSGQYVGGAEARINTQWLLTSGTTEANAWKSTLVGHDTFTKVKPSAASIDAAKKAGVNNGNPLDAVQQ

COc1ccc([Si](C)(C)[C@H]2[C@H](CC(=O)N3CCC[C@H]3CO)O[C@@]3(C(=O)N(Cc4ccc(N5CCCCC5=O)cc4)c4ccccc43)[C@@H]2C)cc1
composite z-score [1]: 0.952
composite z-score [2]: 1.17
composite z-score [3]: 0.516
composite z-score [4]: 0.655
composite z-score [5]: 1.27
composite z-score [6]: 1.17
z-score [7]: 1.39
composite z-score (Lefty1): 1.49
composite z-score [8]: 0.513
z-score [9]: 0.627 (inactive)
composite z-score [10]: 0.567
z-score [11]: -3.13 (inactive)
z-score [12]: -0.53 (inactive)
z-score [13]: -0.258 (inactive)
z-score [14]: 0.44 (inactive)
composite z-score [15]: -0.0147
composite z-score [16]: 0.426
composite z-score (Torsin-1A (Homo sapiens) [17]): 0.13
composite z-score (Torsin-1A (Homo sapiens) [18]): 0.608
composite z-score [19]: 2.17

CCCCCC1=C2CNC(Cc3ccccc3)(C(=O)OC)C=C2C(C)C1=O (stereo not given)
composite z-score [1]: 1.01
composite z-score [2]: 0.515
composite z-score [3]: 0.563
composite z-score [4]: 0.837
composite z-score [5]: -0.216
composite z-score [6]: -0.871
z-score [7]: 1.04
composite z-score (Lefty1): -0.849
composite z-score [8]: 0.0953
z-score [9]: 0.423 (inactive)
composite z-score [10]: -0.176
z-score [11]: -1.49 (inactive)
z-score [12]: 0.949 (inactive)
z-score [13]: 0.4 (inactive)
z-score [14]: 2.19 (inactive)
composite z-score [15]: 0.0482
composite z-score [16]: 0.222
composite z-score (Torsin-1A (Homo sapiens) [17]): -0.88
composite z-score (Torsin-1A (Homo sapiens) [18]): 0.154
composite z-score [19]: -0.695

C=CC[C@@]12N=C(c3ccc(OCCCO)cc3)O[C@@H]1c1ccccc1N(CCC)C2=O
composite z-score [1]: 2.58
composite z-score [2]: 1.22
composite z-score [3]: 0.359
composite z-score [4]: 0.512
composite z-score [5]: 1.52
composite z-score [6]: 1.72
z-score [7]: 2.58
composite z-score (Lefty1): 1.31
composite z-score [8]: 0.777
z-score [9]: -2.23 (inactive)
composite z-score [10]: 0.318
z-score [11]: -4.06 (inactive)
z-score [12]: -1.29 (inactive)
z-score [13]: 0.69 (inactive)
z-score [14]: -0.707 (inactive)
composite z-score [15]: -0.0328
composite z-score [16]: -0.0185
composite z-score (Torsin-1A (Homo sapiens) [17]): -0.1
composite z-score (Torsin-1A (Homo sapiens) [18]): 0.204
composite z-score [19]: 1.84

O=C1N(Cc2ccccc2)c2ccccc2C[C@@]12COC(c1ccc(OCCCO)cc1)=N2
composite z-score [1]: 1.55
composite z-score [2]: 1.21
composite z-score [3]: 0.75
composite z-score [4]: 0.785
composite z-score [5]: 1.3
composite z-score [6]: 0.326
z-score [7]: 0.0331
composite z-score (Lefty1): -0.319
composite z-score [8]: 0.98
z-score [9]: -1.92 (inactive)
composite z-score [10]: 0.82
z-score [11]: -3.39 (inactive)
z-score [12]: -0.576 (inactive)
z-score [13]: 2.41 (inactive)
z-score [14]: -0.914 (inactive)
composite z-score [15]: 0.431
composite z-score [16]: 0.397
composite z-score (Torsin-1A (Homo sapiens) [17]): 0.492
composite z-score (Torsin-1A (Homo sapiens) [18]): 1.03
composite z-score [19]: 0.383

CCCCC(O)C1C=CC2C(=O)N(c3ccccc3)C(=O)C2N1Nc1ccc([N+](=O)[O-])cc1 (stereo not given)
composite z-score [1]: 0.709
composite z-score [2]: 1.24
composite z-score [3]: 1.16
composite z-score [4]: 0.992
composite z-score [5]: 0.825
composite z-score [6]: -0.458
z-score [7]: -0.52
composite z-score (Lefty1): 0.264
composite z-score [8]: 0.68
z-score [9]: 1.89 (inactive)
composite z-score [10]: 0.044
z-score [11]: -3.32 (inactive)
z-score [12]: -2.08 (inactive)
z-score [13]: -0.219 (inactive)
z-score [14]: -0.176 (inactive)
composite z-score [15]: 0.736
composite z-score [16]: 0.215
composite z-score (Torsin-1A (Homo sapiens) [17]): 0.47
composite z-score (Torsin-1A (Homo sapiens) [18]): 0.482
composite z-score [19]: -0.61

C=CCC(OC(C)=O)[C@@H]1[C@@H](N(Cc2cccc3ccccc23)C(=O)Cc2ccc(OC)cc2)c2cc(OCCCO)ccc2N1C(=O)Cc1ccc2ccccc2c1 (stereo not given in full)
composite z-score [1]: -0.538
composite z-score [2]: -0.609
composite z-score [3]: -0.495
composite z-score [4]: -0.331
composite z-score [5]: 0.688
composite z-score [6]: 0.182
z-score [7]: 0.309
composite z-score (Lefty1): 0.353
composite z-score [8]: 0.507
z-score [9]: 0.969 (inactive)
composite z-score [10]: -0.0841
z-score [11]: -1.91 (inactive)
z-score [12]: 0.255 (inactive)
z-score [13]: -0.854 (inactive)
z-score [14]: 1.38 (inactive)
composite z-score [15]: 0.175
composite z-score [16]: -0.181
composite z-score (Torsin-1A (Homo sapiens) [17]): -0.254
composite z-score (Torsin-1A (Homo sapiens) [18]): -0.41
composite z-score [19]: 0.0227

COC(=O)c1cccc([C@H]2OC(=CC(=O)OC(C)C)C[C@@H](c3cccc(C(=O)OC)c3)O2)c1
composite z-score [1]: 1.51
composite z-score [2]: 1.24
composite z-score [3]: 1.09
composite z-score [4]: 1
composite z-score [5]: 1.11
composite z-score [6]: 0.748
z-score [7]: -0.562
composite z-score (Lefty1): 0.679
composite z-score [8]: 0.961
z-score [9]: -1.74 (inactive)
composite z-score [10]: 1.19
z-score [11]: -2.17 (inactive)
z-score [12]: 0.111 (inactive)
z-score [13]: 1.26 (inactive)
z-score [14]: 1.05 (inactive)
composite z-score [15]: 1.21
composite z-score [16]: 0.0649
composite z-score (Torsin-1A (Homo sapiens) [17]): 1.64
composite z-score (Torsin-1A (Homo sapiens) [18]): 1.53
composite z-score [19]: 1

O=C1OCCC=C[C@H]2OC34C=CCN(c5ccc6ccccc6c5)C(=O)[C@H]3N(CCO)C(=O)[C@@H]4C12 (stereo not given in full)
composite z-score [1]: -0.75
composite z-score [2]: -0.803
composite z-score [3]: -0.101
composite z-score [4]: -0.318
composite z-score [5]: -0.129
composite z-score [6]: -0.909
z-score [7]: -0.522
composite z-score (Lefty1): -0.472
composite z-score [8]: -0.117
z-score [9]: -0.207 (inactive)
composite z-score [10]: -0.457
z-score [11]: 0.291 (inactive)
z-score [12]: -0.663 (inactive)
z-score [13]: -0.887 (inactive)
z-score [14]: 0.463 (inactive)
composite z-score [15]: -0.906
composite z-score [16]: -0.753
composite z-score (Torsin-1A (Homo sapiens) [17]): -1.41
composite z-score (Torsin-1A (Homo sapiens) [18]): -0.669
composite z-score [19]: 0.116

[N-]=[N+]=Nc1ccccc1C[C@@]1(C(=O)NCc2ccccc2)N=C(c2ccc(OCCCO)cc2)O[C@@H]1c1ccccc1N=[N+]=[N-]
composite z-score [1]: 1.27
composite z-score [2]: 1.17
composite z-score [3]: 0.268
composite z-score [4]: 0.664
composite z-score [5]: 1.32
composite z-score [6]: 0.32
z-score [7]: 0.197
composite z-score (Lefty1): -0.0327
composite z-score [8]: 1.03
z-score [9]: -2.56 (inactive)
composite z-score [10]: 0.897
z-score [11]: -5.79 (inactive)
z-score [12]: -0.424 (inactive)
z-score [13]: 0.596 (inactive)
z-score [14]: -2.3 (inactive)
composite z-score [15]: 0.905
composite z-score [16]: 0.767
composite z-score (Torsin-1A (Homo sapiens) [17]): 0.123
composite z-score (Torsin-1A (Homo sapiens) [18]): 0.388
composite z-score [19]: 0.473

Cc1ccc(N2C(=O)c3ccccc3[C@](C)(C(=O)NCCCN(C)C)[C@@H]2c2ccc(CO)cc2)nc1
composite z-score [1]: -0.479
composite z-score [2]: -0.254
composite z-score [3]: 0.304
composite z-score [4]: -0.18
composite z-score [5]: 0.351
composite z-score [6]: -1.21
z-score [7]: 0.361
composite z-score (Lefty1): -0.28
composite z-score [8]: -0.0926
z-score [9]: -0.156 (inactive)
composite z-score [10]: -0.169
z-score [11]: 0.368 (inactive)
z-score [12]: 0.414 (inactive)
z-score [13]: 0.0279 (inactive)
z-score [14]: 0.64 (inactive)
composite z-score [15]: -0.0986
composite z-score [16]: -0.0983
composite z-score (Torsin-1A (Homo sapiens) [17]): -1.38
composite z-score (Torsin-1A (Homo sapiens) [18]): -1.27
composite z-score [19]: -1.01
